POLI inh: blocks human DNA polymerase iota activity. Pol iota fluorescent replication assay, 10 min. Potency, µM (titrated, usually from 115 µM), hits mostly inhibitors. actives 1% (n = 390,000). AID 588590. Q9UNA4
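Fluorescent replication assay read twice, at 0 min and 10 min after adding 50 nM (final) substrate. Enzyme (10 nM) and compounds were first incubated 15 min at room temperature; enzyme-free buffer wells were negative controls.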
Pol kappa inh-1: blocks human DNA polymerase kappa activity; Potency, µM (series often up to 107 µM), hits mostly inhibitors; Q9UBT6; actives 0.53% (n = 400,000); purified Pol kappa, fluorescent DNA synthesis assay, 10 min; AID 588579
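Activity was followed as the change in fluorescence between reads at 0 and 10 min after starting the reaction with 50 nM substrate. Beforehand, 10 nM polymerase had been preincubated with compound for 15 min at room temperature.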
Pol eta inh-1: DNA polymerase eta (human) inhibition; Q9Y253; recombinant Pol eta, fluorescent DNA replication assay; Potency, µM (highest dose often 114 µM), actives largely listed as inhibitors; actives 1.2% (n = 390,000); AID 588591
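Pol eta at 10 nM preincubated with compounds 15 min at room temperature; reaction started with fluorescent substrate (50 nM final) and read kinetically at 0 and 10 min.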
ALOX12 inh: inhibitors of human 12S-lipoxygenase ALOX12 | actives 1.1% (n = 580,000) | purified 12hLO, xylenol orange hydroperoxide absorbance | Potency, µM (series often up to 108 µM), most hits filed as inhibitors | P18054 | AID 1671190
Target sequence (P18054 whole entry, looked up): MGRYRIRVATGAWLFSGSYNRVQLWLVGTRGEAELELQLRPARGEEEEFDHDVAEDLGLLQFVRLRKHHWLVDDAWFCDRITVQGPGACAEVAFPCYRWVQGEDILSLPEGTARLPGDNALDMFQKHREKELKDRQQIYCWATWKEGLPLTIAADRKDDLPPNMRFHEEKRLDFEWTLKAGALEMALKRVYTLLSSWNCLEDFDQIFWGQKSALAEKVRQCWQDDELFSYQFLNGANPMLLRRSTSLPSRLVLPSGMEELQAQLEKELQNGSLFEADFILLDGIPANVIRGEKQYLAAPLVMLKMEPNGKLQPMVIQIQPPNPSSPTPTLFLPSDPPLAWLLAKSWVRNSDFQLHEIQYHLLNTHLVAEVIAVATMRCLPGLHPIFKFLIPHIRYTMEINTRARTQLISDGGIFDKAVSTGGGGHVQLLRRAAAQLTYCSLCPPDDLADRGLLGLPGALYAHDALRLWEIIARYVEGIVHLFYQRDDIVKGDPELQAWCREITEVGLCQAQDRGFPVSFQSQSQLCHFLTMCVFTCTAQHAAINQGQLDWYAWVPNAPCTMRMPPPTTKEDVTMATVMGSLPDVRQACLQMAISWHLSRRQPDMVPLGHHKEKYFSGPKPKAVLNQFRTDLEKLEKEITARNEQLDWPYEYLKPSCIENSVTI
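Hydroperoxide product was detected by ferrous iron/xylenol orange as the 573 to 405 nm absorbance ratio. Arachidonic acid at 40 uM (final) was turned over for 30 min at room temperature by 150 nM human 12hLO, pH 7.0 Hepes buffer, after 15 min compound preincubation.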
Pol beta inh: blocks human DNA polymerase beta activity | P06746 | Potency, µM (doses to about 114 µM), usual class: inhibitors | actives 1.3% (n = 340,000) | AID 485314 | Pol beta primer extension/strand displacement, fluorescence kinetic
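Preincubation: enzyme (10 nM) with compound, 15 min, RT. Reaction: substrate added to 50 nM final. Reads: 0 and 10 min. Analysis: normalized, Hill fit.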
PI5P4Ka inh: PI5P4K alpha (human) kinase inhibition. actives 1.2% (n = 330,000). P48426. AID 652105. PI5P4Kalpha enzyme, ADP-Glo luminescence, 60 min; hits give low values. max response, %; active = max response of -50% or lower; inconclusive = between -30% and -50%; inactive = -30% or higher; also: value at the top dose of about 77 µM
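Compounds were pin-transferred onto PI5P4Kalpha and substrate in HEPES pH 7.4 buffer with EGTA, CHAPS and 5% DMSO. ATP (5 microM final) started the reaction, which ran 60 minutes at room temperature before ADP-Glo detection.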
GALK confirm: galactokinase (human) inhibition, confirmation; shares compounds with Pol eta inh-1; purified GALK, Kinase-Glo ATP depletion luminescence; Potency, µM (top dose mostly 115 µM), actives largely listed as inhibitors; actives 70% (n = 150); AID 2015
GALK redox cs: generates H2O2 by redox cycling, flagging GALK artifacts; shares compounds with Pol eta inh-1; Phenol red-HRP H2O2 redox cycling, absorbance 600 nm; Potency, µM (highest dose often 115 µM), actives largely listed as inhibitors; actives 40% (n = 150); AID 2035
HEK293 viability: counter-screen for GALK inhibitors: HEK293 cell cytotoxicity | shares compounds with Pol eta inh-1 | HEK-293 viability, ATP luminescence (CellTiter-Glo), 24/48 h | Potency, µM (titrated, usually from 46.1 µM), usual class: inhibitors | actives 10% (n = 170)
Pol kappa inh-2: confirmation of human DNA polymerase kappa inhibitors. shares compounds with Pol eta inh-1. purified Pol-kappa, fluorescent strand-displacement substrate. Potency, µM, hits mostly inhibitors. actives 76% (n = 920)
Pol eta inh-2: confirmation of human DNA polymerase eta inhibitors. shares compounds with Pol eta inh-1. Pol eta primer extension, TAMRA/BHQ fluorescence, 10 min. Potency, µM, actives largely listed as inhibitors. actives 64% (n = 2,600)
A number is an active result; i = inactive; ? = inconclusive; nt = not tested or not shown; ! = not confirmed by another sample. This is a sample that favours compounds with a hit; in the whole collection about 2.9% have one here. Unless noted, calls follow the shape of the dose curve; as a rule, active = well fitted curve in the direction sought with a large enough effect; inconclusive = small, poorly fitted or top-dose-only effect, or another doubt; inactive = no such curve, though single readings can be large; an effect the other way counts as inactive or inconclusive.

SMILES	POLI inh	Pol kappa inh-1	Pol eta inh-1	ALOX12 inh	Pol beta inh	PI5P4Ka inh	Pol eta inh-2	others
NS(=O)(=O)c1ccc(NC(=S)NNC(=O)c2ccc(Br)o2)cc1	i	i	i	i	i	i	nt	GALK confirm=?;GALK redox cs=i;HEK293 viability=i
Cc1ccccc1OCCN(C)C(=O)c1cc2ccccc2[nH]1	nt	nt	nt	i	nt	nt	nt
O=C(Nc1ccc(S(=O)(=O)Nc2ncccn2)cc1)c1ccc2ncsc2c1	?	i	40µM	?	?	?	76
Cc1cc(NC(=O)CSc2nnc3c(Cl)cc(C(F)(F)F)cn23)no1	nt	nt	nt	i	nt	nt	nt
COc1cc2c(cc1[N+](=O)[O-])-c1ccc([N+](=O)[O-])cc1C2=NNC(N)=S	nt	nt	10µM	nt	nt	-59	nt	Pol kappa inh-2=67
CC(Sc1cc(Cl)ccc1Cl)C(=O)NC(C)c1ccccn1 (centres undefined)	nt	nt	nt	i	nt	nt	nt
CC(=O)Nc1ccc(NC(=O)c2cn(C)c3ccccc23)cc1	nt	nt	nt	i	nt	nt	nt
COc1cc(/C=C/c2[nH]c(=O)[nH]c(=O)c2[N+](=O)[O-])cc([N+](=O)[O-])c1O	?	i	22.4µM	i	?	-84.3	60.1	Pol kappa inh-2=?
CC(C)c1nc(Nc2nc3ccccc3o2)nc2c1CCCC2	nt	nt	nt	nt	nt	nt	nt	HEK293 viability=i
CS(=O)(=O)N1CC(C(=O)O)Oc2ccc(CC(=O)O)cc21 (centres undefined)	?	i	18µM	i	?	i	30
CC(=O)Nc1ccc(S(=O)(=O)NCCc2csc(C)n2)cc1	i	i	i	i	i	nt	nt
CCSC1=N/C(=C\c2sccc2C)C(=O)S1	nt	nt	nt	i	nt	nt	nt
CCC(C)(C)C1CCc2c(sc(NC(=O)c3ccccc3C)c2C#N)C1 (centres undefined)	nt	nt	nt	i	nt	nt	nt
Cc1ccc(-c2cc(C(=O)N3CC(C)CC(C)C3)c3ccccc3n2)o1 (centres undefined)	i	?	79µM	35µM	40µM	?	76
COc1ccccc1NC(=S)NC1CCCC1	i	i	i	?	nt	i	nt
O=C(NCc1cccc(F)c1)C(=O)Nc1cccc(O)c1	nt	nt	nt	i	nt	nt	nt
Cc1cc(SCc2cccc([N+](=O)[O-])c2)nc(=O)[nH]1	?	i	i	i	?	?	nt
C/C(=N\Nc1ccc(Cl)c(C(=O)O)c1)c1ccc(Br)s1	?	?	20µM	?	50.1µM	i	26.9
C#Cc1ccc([C@H]2C=C(C(=O)O)O[C@@H](OCc3ccc(CO)cc3)C2)cc1	?	?	35µM	45µM	28µM	i	nt	Pol kappa inh-2=42
Cc1cccc(NC(=O)CCc2nnc3ccc(NCc4ccco4)nn23)n1	i	i	25µM	i	?	i	76
COc1ccc2c(c1)Oc1nc(-c3ccc(C)cc3)nc(SCC(=O)Nc3cccc(C(=O)O)c3)c1C2	nt	nt	nt	nt	nt	nt	nt	Pol kappa inh-2=30
S=C1Cc2ccccc2N1	10µM	i	25µM	?	i	-64	nt	GALK confirm=27µM;GALK redox cs=7.5µM;HEK293 viability=i
O=S(=O)(Nc1c(S(=O)(=O)c2ccccc2)c2nc3ccccc3nc2n1C1CCCCC1)c1ccccc1	3.55µM	i	22.4µM	39.8µM	i	i	nt	Pol kappa inh-2=29.9
COc1cccc2cc(C(=O)C3=C(O)C(=O)N(CCN4CCOCC4)C3c3cccc(Cl)c3)oc12 (centres undefined)	i	i	28µM	nt	i	i	17
COc1ccc(Cn2c(O)c(C=Nc3ccccc3C(=O)O)c3ccccc3c2=O)cc1	?	i	20µM	i	?	i	67
SMILES	POLI inh	Pol kappa inh-1	Pol eta inh-1	ALOX12 inh	Pol beta inh	PI5P4Ka inh	Pol eta inh-2	others
COc1ccc(-c2cn3c(n2)sc2cc(C(=O)NCCCN4CCCCCC4)ccc23)cc1	i	i	?	?	i	nt	nt	Pol kappa inh-2=?
O=[N+]([O-])c1ccc(O)c(C=NNc2ccc(S(=O)(=O)O)cc2)c1	22µM	?	6.3µM	?	nt	i	54	Pol kappa inh-2=21
CCOC(=O)Cc1csc(-n2sc3ccccc3c2=O)n1	i	i	39.8µM	?	?	-106.9	?
N=C1/C(=C\c2coc3ccc(O)cc3c2=O)C(=O)N=C2SC=CN12	?	?	13µM	?	4µM	-69	19
CC(C)OCc1cc(CN2CCN(c3cccc(C(F)(F)F)c3)CC2)c(O)c2ncccc12	i	i	i	i	i	nt	nt
Cc1ccc(Cl)cc1NC(=O)c1nn(C)c2c1CCc1sccc1-2	nt	nt	nt	i	nt	nt	nt
COc1ccc(Cl)cc1NC(=O)c1cnc(Nc2ccccc2OC)c2ccccc12	nt	nt	nt	i	nt	nt	nt
N#Cc1c(NC(=O)c2ccc(Br)o2)n(-c2ccccc2)c2nc3ccccc3nc12	10µM	i	35µM	?	i	i	nt	GALK confirm=27µM;GALK redox cs=5.3µM;HEK293 viability=i
C=CCNCc1ccccc1F	nt	nt	nt	i	nt	nt	nt
O=c1[nH]c(/C=C/c2ccc(Cl)cc2Cl)c([N+](=O)[O-])c(=O)[nH]1	50.1µM	i	20µM	?	31.6µM	-77.9	75.7
Cc1ccc2oc(-c3ccc(C)c(NC(=O)c4cccs4)c3)nc2c1	nt	nt	nt	i	nt	nt	nt
CCc1ccc(NC(=O)CCC2=C(C)NS(=O)(=O)N=C2C)cc1	nt	nt	nt	i	nt	nt	nt
COc1ccc(Cl)cc1NC(=O)CCN1CCN(C)CC1	i	i	i	?	i	i	nt
Cc1cccc(C(=O)N=c2c(C#N)cc3c(=O)n4cccc(C)c4nc3n2Cc2ccco2)c1	8.9µM	28µM	4.5µM	35µM!	20µM	-93	43
Fc1cccc(-c2nc(COc3ccccc3F)co2)c1	nt	nt	nt	i	nt	nt	nt
COP(=O)(OC)c1ccc(NCc2cc(O)ccc2O)cc1	10µM	?	10µM	?	nt	i	48

Source: PubChem
